Screen size: about 2,100 compounds; about 940 (45%) were called active. Roughly 48% stayed inconclusive and do not appear here. Calls come from the whole dose curve; as a rule, active = well fitted inhibition curve with a large enough effect; inconclusive = small, poorly fitted or top-dose-only effect; inactive = no such curve, though single readings can be large or run the other way. So high a share suggests a set chosen from earlier hits. The list shows a part of the results.
test: Confirmatory qHTS for Inhibitors of ATXN expression; details: ATXN2-luciferase reporter cells, luminescence, 24 h; series mostly up to 11.5 µM; note: nearly all actives have a fitted effect of over 65% in size
In short: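 A titration, incubated 24 h with reporter cells expressing ATXN2-luciferase. Luminescence (SteadyGlo) gives ATXN2 expression, multiplexed GF-AFC fluorescence gives viability; normalised to DMSO and medium-only wells.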
Potency is the fitted concentration of half-maximal effect.

Potency, inactive:
c1ccc2c(c1)c1c(c3ccccc32)CN2CCCC2C1 (centres undefined), C(=N\NC(=Nc1ccccc1)c1ccccn1)/c1ccccn1, C=CCOC(=O)C1=C[C@@H](c2ccc3c(c2)OCO3)C[C@@H](OCCCCO)O1

Potency, active:
O=C(NNC(=O)c1cnccn1)c1ccc(Cl)c(Cl)c1 15.8 µM, CCOC(=O)c1c(SCCN2CCCCC2)n(-c2ccccc2)c(=S)n(-c2ccccc2)c1=O 22.4 µM, Oc1ccc(Cc2ccccc2)c2cccnc12 10 µM, CC(C)CC(=O)NC(c1cccs1)c1ccc2cccnc2c1O (centres undefined) 0.398 µM, CCn1c2ccccc2c2cc(/C=N/n3cnnc3)ccc21 1.58 µM, Cc1ccc(/C=C2/SC(=S)N(CCCC(=O)Nc3ccc(O)cc3)C2=O)cc1 1.41 µM, CC(C)(CC(=O)N1CCN(c2ccc(Cl)cc2)CC1)CC1=NS(=O)(=O)c2ccccc2N1 2.51 µM, O=C(CSc1nnc(-c2ccc(Br)cc2)o1)Nc1cccc(C(=O)O)c1 3.16 µM, CCCn1ncc(CN2CCC(C(=O)Nc3cccc(-c4cccc(F)c4)c3)CC2)c1C 28.2 µM, COc1ccc(Nc2c3ccccc3nc3ccccc23)cc1 14.1 µM, COCc1ccc(CN2CCC(C(=O)Nc3cccc(-c4cccc(Cl)c4)c3)CC2)o1 25.1 µM, COc1ccc(-c2cc(C3CCN(c4ccc(C(C)=O)cc4[N+](=O)[O-])CC3)[nH]n2)cc1 15.8 µM, COc1cc2c3nnc(-c4ccc(F)cc4)c-3cn(Cc3ccccc3F)c2cc1OC 2 µM, O=S(=O)(c1ccccc1)N1CCN(c2ccnc3cc(Cl)ccc23)CC1 25.1 µM, COc1ccc(-c2nnc(NC(=O)c3ccc(S(=O)(=O)N4COCC4(C)C)cc3)o2)cc1 2.51 µM, CCc1ccc(-c2nc(CS(=O)CC(=O)NCc3ccco3)c(C)o2)cc1 (centres undefined) 0.398 µM, CCCC(=O)NC(c1ccco1)c1cc(Cl)c2cccnc2c1O (centres undefined) 11.2 µM, COc1cc([N+](=O)[O-])cc(/C=N/NC(=O)c2ccc(NC(=O)c3ccc(C)cc3)cc2)c1O 1.41 µM, COc1cc(NS(=O)(=O)c2ccc(N/C=C(\C#N)c3nc4cc(Cl)ccc4o3)cc2)nc(OC)n1 3.98 µM, CNc1nc2c(N)ncnc2n1[C@H]1O[C@@H](CO)[C@H](O)[C@@H]1O 2.82 µM, Cc1ccc(C)c(NC(=O)CSc2n[nH]c(-c3ccccn3)n2)c1 22.4 µM

From PubChem BioAssay AID1745848 (National Center for Advancing Translational Sciences (NCATS), 2022)
